Screen size: about 5,500 compounds; about 2,000 (36%) were called active. About 18% were inconclusive and are not listed. No stated cut-off is given here; in the data, active means normalized growth mostly below about 0.91 (no sharp cut-off); inconclusive means no clear call, values can overlap the other calls; inactive means mostly above about 0.92. This is one part of the list.
Assay: chemical genetic growth profiling, strain panel (AID 1159580);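 further: tested at 20 µM; growth read once vehicle control cultures reached saturation at 30 °C; 1 = growth at the plate median or of vehicle wells; lower values mean less growth of the strain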
Settings: growth OD

Measured: normalized growth

COC(=O)c1c(C)cc(OC)cc1O
inactive: S. cerevisiae deletion strains, locus YJR075W, strain HOC1, hits give low values 0.974 | S. cerevisiae deletion strains, locus YKL009W, strain mrt4, hits give low values 0.964 | S. cerevisiae deletion strains, locus YKL068W, hits give low values 0.995 | S. cerevisiae deletion strains, locus YKL085W, strain MDH1 (second series), hits give low values 0.978 | S. cerevisiae deletion strains, locus YKL085W, strain MDH1, hits give low values 0.978 | S. cerevisiae deletion strains, locus YKL160W, strain elf1, hits give low values 0.971 | S. cerevisiae deletion strains, locus YKL190W, strain CNB1, hits give low values 0.991 | S. cerevisiae deletion strains, locus YKR001C, strain vps1, hits give low values 0.959 | S. cerevisiae deletion strains, locus YKR026C, strain gcn3, hits give low values 0.972 | S. cerevisiae deletion strains, locus YKR091W, strain srl3, hits give low values 0.974 | S. cerevisiae deletion strains, locus YLL001W, strain dnm1, hits give low values 0.973 | S. cerevisiae deletion strains, locus YLL026W, hits give low values 0.981 | S. cerevisiae deletion strains, locus YLL041C, strain sdh2, hits give low values 1 | S. cerevisiae deletion strains, locus YLR027C, strain aat2, hits give low values 0.967 | S. cerevisiae deletion strains, locus YLR039C, strain RIC1, hits give low values 0.995 | S. cerevisiae deletion strains, locus YLR058C, strain SHM2, hits give low values 0.998 | S. cerevisiae deletion strains, locus YLR102C, strain apc9, hits give low values 0.981 | S. cerevisiae deletion strains, locus YLR113W, strain HOG1, hits give low values 1.02 | S. cerevisiae deletion strains, locus YLR221C, strain rsa3, hits give low values 0.959 | S. cerevisiae deletion strains, locus YLR258W, strain gsy2, hits give low values 0.974 | S. cerevisiae deletion strains, locus YLR262C, strain YPT6 (second series), hits give low values 1.02 | S. cerevisiae deletion strains, locus YLR262C, strain YPT6, hits give low values 1.01 | S. cerevisiae deletion strains, locus YLR268W, strain sec22, hits give low values 0.989 | S. cerevisiae deletion strains, locus YLR320W, strain mms22, hits give low values 0.947 | S. cerevisiae deletion strains, locus YLR330W, strain CHS5, hits give low values 0.993 | S. cerevisiae deletion strains, locus YLR342W, strain FKS1 (second series), hits give low values 1 | S. cerevisiae deletion strains, locus YLR342W, strain FKS1, hits give low values 0.989 | S. cerevisiae deletion strains, locus YLR357W, strain rsc2, hits give low values 0.983 | S. cerevisiae deletion strains, locus YLR370C, strain arc18, hits give low values 0.986 | S. cerevisiae deletion strains, locus YLR371W, strain rom2, hits give low values 0.989 | S. cerevisiae deletion strains, locus YLR384C, strain iki3, hits give low values 0.976 | S. cerevisiae deletion strains, locus YLR418C, strain cdc73, hits give low values 0.941 | S. cerevisiae deletion strains, locus YML016C, strain PPZ1, hits give low values 0.982 | S. cerevisiae deletion strains, locus YML032C, strain rad52, hits give low values 0.976 | S. cerevisiae deletion strains, locus YML120C, strain ndi1, hits give low values 0.988 | S. cerevisiae deletion strains, locus YML124C, strain tub3, hits give low values 0.984 | S. cerevisiae deletion strains, locus YMR058W, strain fet3, hits give low values 0.978 | S. cerevisiae deletion strains, locus YMR078C, strain ctf18, hits give low values 0.981 | S. cerevisiae deletion strains, locus YMR125W, strain sto1, hits give low values 0.993 | S. cerevisiae deletion strains, locus YMR129W, hits give low values 0.993 | S. cerevisiae deletion strains, locus YMR205C, strain PFK2, hits give low values 0.95 | S. cerevisiae deletion strains, locus YMR223W, strain ubp8, hits give low values 0.971 | S. cerevisiae deletion strains, locus YMR231W, strain pep5, hits give low values 1 | S. cerevisiae deletion strains, locus YMR263W, strain SAP30, hits give low values 0.982 | S. cerevisiae deletion strains, locus YMR307W, strain GAS1, hits give low values 1.03 | S. cerevisiae deletion strains, locus YNL067W, strain RPL9B, hits give low values 0.994 | S. cerevisiae deletion strains, locus YNL071W, strain lat1, hits give low values 0.98 | S. cerevisiae deletion strains, locus YNL128W, strain TEP1, hits give low values 1.01 | S. cerevisiae deletion strains, locus YNL153C, strain GIM3, hits give low values 0.988 | S. cerevisiae deletion strains, locus YNL183C, strain NPR1, hits give low values 0.979 | S. cerevisiae deletion strains, locus YNL209W, strain ssb2, hits give low values 0.999 | S. cerevisiae deletion strains, locus YNL233W, strain BNI4, hits give low values 0.992 | S. cerevisiae deletion strains, locus YNL248C, strain rpa49, hits give low values 0.982 | S. cerevisiae deletion strains, locus YNL250W, strain rad50, hits give low values 0.979 | S. cerevisiae deletion strains, locus YNL271C, strain bni1, hits give low values 0.978 | S. cerevisiae deletion strains, locus YNL298W, strain CLA4, hits give low values 0.996 | S. cerevisiae deletion strains, locus YNL307C, strain MCK1, hits give low values 0.914 | S. cerevisiae deletion strains, locus YNL322C, strain KRE1 (second series), hits give low values 0.953 | S. cerevisiae deletion strains, locus YNL322C, strain KRE1, hits give low values 0.997 | S. cerevisiae deletion strains, locus YNR049C, strain mso1, hits give low values 0.998 | S. cerevisiae deletion strains, locus YNR052C, strain pop2, hits give low values 1 | S. cerevisiae deletion strains, locus YOL006C, strain TOP1, hits give low values 0.848 | S. cerevisiae deletion strains, locus YOL012C, strain htz1 0.923 | S. cerevisiae deletion strains, locus YOL147C, strain pex11, hits give low values 0.978 | S. cerevisiae deletion strains, locus YOR001W, strain rrp6, hits give low values 0.985 | S. cerevisiae deletion strains, locus YOR061W, strain CKA2, hits give low values 1.01 | S. cerevisiae deletion strains, locus YOR069W, strain VPS5, hits give low values 0.995 | S. cerevisiae deletion strains, locus YOR070C, strain gyp1, hits give low values 0.971 | S. cerevisiae deletion strains, locus YOR080W, strain dia2, hits give low values 0.982 | S. cerevisiae deletion strains, locus YOR083W, strain WHI5, hits give low values 0.96 | S. cerevisiae deletion strains, locus YOR106W, strain vam3, hits give low values 0.978 | S. cerevisiae deletion strains, locus YOR136W, strain idh2, hits give low values 0.995 | S. cerevisiae deletion strains, locus YOR144C, strain elg1, hits give low values 0.99 | S. cerevisiae deletion strains, locus YOR184W, strain ser1, hits give low values 0.922 | S. cerevisiae deletion strains, locus YOR231W, strain MKK1, hits give low values 1.03 | S. cerevisiae deletion strains, locus YOR265W, strain rbl2, hits give low values 0.965 | S. cerevisiae deletion strains, locus YOR270C, strain vph1, hits give low values 0.891 | S. cerevisiae deletion strains, locus YOR290C, strain snf2, hits give low values 0.977 | S. cerevisiae deletion strains, locus YOR316C, strain cot1, hits give low values 0.988 | S. cerevisiae deletion strains, locus YPL051W, strain arl3, hits give low values 0.954 | S. cerevisiae deletion strains, locus YPL055C, strain LGE1, hits give low values 1 | S. cerevisiae deletion strains, locus YPL078C, strain atp4, hits give low values 0.917 | S. cerevisiae deletion strains, locus YPL106C, strain sse1, hits give low values 0.929 | S. cerevisiae deletion strains, locus YPL240C, strain hsp82, hits give low values 0.974 | S. cerevisiae deletion strains, locus YPL241C, strain CIN2, hits give low values 0.994 | S. cerevisiae deletion strains, locus YPL256C, strain CLN2, hits give low values 1.03 | S. cerevisiae deletion strains, locus YPR119W, strain clb2, hits give low values 0.972 | S. cerevisiae deletion strains, locus YPR141C, strain kar3, hits give low values 0.98 | S. cerevisiae deletion strains, locus YPR163C, strain tif3, hits give low values 1 | S. cerevisiae deletion strains, locus YPR167C, strain met16, hits give low values 0.982 | S. cerevisiae deletion strains, strain wtn01, hits give low values 0.964 | S. cerevisiae strains, strain wild type, hits give low values 1

Source: PubChem BioAssay AID1159580 (chemical genetic matrix, 2015)
